Results filed as inconclusive are left out. Calls of active or inactive are those of the source. Unless noted, the call rests on the fitted dose curve; in most records, active means well fitted curve in either direction with a large enough effect (not every such curve was filed as active); inconclusive means small, poorly fitted or top-dose-only effect, or another doubt; inactive means flat fitted curve, though single readings scatter.
Experiments:
[1] = AP1 Signaling Pathway (AID 357); settings: ME-180 AP-1-bla reporter, EGF-induced, beta-lactamase ratio, 5 h; at 7.69 µM (top of the series) unless noted; further: on the % scale 0 is the no-effect control and ±100 the full control effect
How it was run: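 Titration-series screen for positive or negative modulators of EC50 EGF-induced signaling in ME-180 cells carrying an AP-1-driven beta-lactamase reporter. After 5 hours at 37 degrees Celsius, CCF4 460nm/530nm emission ratio gave %Activity; AC50 values derived.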

[2] = biological target: Cytochrome P450 1A2 (Homo sapiens) (UniProt P05177); test: p450-cyp1a2 (AID 410; calls by dose curve; further: potency means the concentration at half of the fitted maximal effect;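 on activity change, negative = inhibition: -100% = full effect of reference inhibitor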)
How it was run: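 Human CYP1A2 (20nM) demethylated Luciferin-ME at its Km (100uM) in 100mM KPO4. After 10 min compound preincubation, NADPH regeneration ran the reaction 60 min at room temperature. Luciferin was read by luminescence, normalized to 57 uM furafylline.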

[3] = NFAT Signaling Pathway (AID 444); settings: Jurkat NFAT-bla M1, carbachol, beta-lactamase ratio, 5 h; at 7.69 µM (top of the series) unless noted;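 further: carbachol stimulus at about its EC50 of 1 µM final; on the % scale 0 is the no-effect control and ±100 the full control effect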
How it was run: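 Jurkat cells with NFAT-driven β-lactamase reporter and co-expressed M1 receptor, stimulated with carbachol (final 1 uM, ~EC50), compound titration, 5 h at 37 °C. CCF4 loaded 1 h at RT; 460/530 nm ratio gave %activity and AC50.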

[4] = Stat Signaling Pathway (AID 446); settings: ME-180 (cervical carcinoma) SIE beta-lactamase reporter, IL-6 stimulated, 5 h; at 7.69 µM (top of the series) unless noted;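 further: ME-180 cervical cancer cells given 40 pM IL-6 alongside compound; SIE-controlled beta-lactamase reporter measured as 460/530 nm FRET emission ratio; on the % scale 0 is the no-effect control and ±100 the full control effect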
How it was run: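 IL-6/STAT signaling read in ME-180 cells via an SIE beta-lactamase reporter. Stimulus was 40 pM IL-6 (its AC50) for 5 hrs, so both activation and inhibition register.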

[5] = biological target: Glucocorticoid receptor (Homo sapiens) (UniProt P04150); test: GR-EFC Redistribution (AID 451; calls by dose curve; further: potency means the concentration at half of the fitted maximal effect); settings: CHO-K1 GR-EFC translocation, beta-gal luminescence, 2 h
How it was run: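 CHO-K1 cells expressing nuclear EA and GR-ED fragments of b-gal; compounds titrated up to 46 uM final, 2 h at 37 C. GR nuclear translocation read as complemented b-gal luminescence after 1 h RT detection.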

[6] = biological target: Mitogen-activated protein kinase 10 (Mus musculus) (UniProt Q61831); test: JNK3 AlphaScreen Assay (AID 530);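 further: kinase came from lysate of stimulated human HepG2 cells; signal reports phosphorylation of biotinylated GST-cJun 1-79 at Ser73 with 10 µM ATP; on the % scale 0 is the no-effect control and ±100 the full control effect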
How it was run: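 qHTS format: compounds tested as titrations against IL-1beta/TNF-alpha-activated HepG2 lysate JNK3 with biotin-GST-cJun substrate and 10 uM ATP at room temperature. Loss of anti-phospho-cJun AlphaScreen signal indicates inhibition.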

[7] = biological target: 3',5'-cyclic-AMP phosphodiesterase 4B (Homo sapiens) (UniProt Q07343); test: qHTS Assay for Inhibitors of PDE-IV (AID 607; active means well fitted activation curve with a large enough effect in the main read-out, with a control signal flat, not every such curve was filed as active; further: % of control where 0% means no effect)
How it was run: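 Live HEK293 cells with a modified cyclic nucleotide-gated (CNG) channel report intracellular cAMP via membrane-potential dye fluorescence (ex 535/em 590 nm). Endogenous PDE-IV was targeted. Compounds were tested at up to 22.9 uM final; RO 20-1724 100 uM served as control.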

[8] = qHTS Assay for Lipid Storage Modulators (AID 1519; calls by dose curve); settings: Drosophila S3 cells, BODIPY lipid droplet/cell ratio, laser cytometry, cells loaded with oleic acid; for activity change, negative = inhibition: at 57.5 µM (top of the series)
How it was run: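 Cells seeded at 5,000 per well were treated with compounds over a concentration series and loaded with oleic acid (400 uM, as added). Lipid droplet fluorescence (488 nm excitation, 500-530 nm channel) was read by laser-scanning cytometry and normalized to 20 uM Triacsin C.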

[9] = Primary qHTS for small molecule stabilizers of the endoplasmic reticulum resident proteome: Secreted ER Calcium Modulated Protein (SERCaMP) assay (AID 1508630; active means well fitted curve in the direction sought with a large enough effect; an effect the other way counts as inactive or inconclusive; further: on the % scale 0 is the no-effect control and ±100 the full control effect)
How it was run: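 GLuc-SERCaMP-expressing SH-SY5Y cells, pretreated 16 h with compound, are challenged with thapsigargin to empty ER calcium stores; after 4 h, coelenterazine is added directly to the medium and luminescence is imaged.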

[10] = biological target: Lysosomal acid glucosylceramidase (Homo sapiens) (UniProt P04062); test: Glucocerebrosidase-p2 (AID 348; in the data active means potency below about 10 µM; further: potency means the concentration at half of the fitted maximal effect); settings: purified GBA, blue fluorogenic substrate, 40 min
How it was run: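 Compounds titrated from 0.6 nM upwards against 0.2 nM enzyme in pH 5.9 citric acid/KH2PO4, taurocholate, tween-20; blue fluorogenic substrate 80 uM, 40 min room temperature, stopped and read Ex 365/Em 440 for AC50.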

[11] = biological target: Glucocorticoid receptor (Homo sapiens) (UniProt P04150); test: GR-GFP Redistribution (AID 450;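 active means compounds whose dose series gives a full or clear partial fitted curve of increased nuclear translocation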; further: potency means the concentration at half of the fitted maximal effect); settings: U2OS GR-GFP nuclear translocation, laser cytometry, 2 h
[12] = biological target: Cytochrome P450 3A4 (Homo sapiens) (UniProt P08684); test: qHTS Assay for Activators of Cytochrome P450 3A4 (AID 885; active means well fitted curve in the direction sought with a large enough effect; an effect the other way counts as inactive or inconclusive; further: nearly all actives have a fitted effect of over 65% in size)
How it was run: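 Quantitative HTS format: compounds preincubated with 20nM human CYP3A4 and Luciferin-PPXE substrate at KM, reaction started by NADPH regeneration, stopped after 60 min, luciferase luminescence read 20 min later.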

[13] = Confirmation and Secondary Assay for Modulators of Hemoglobin Beta Chain Splicing at IVS2 654 locus (AID 910; active means well fitted curve in the direction sought with a large enough effect; an effect the other way counts as inactive or inconclusive;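 further: HeLa cells stably carrying EGFP split by mutant beta-globin IVS2-654 intron; % of control where 0% means no effect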)
How it was run: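 HeLa cells stably expressing EGFP interrupted by β-globin IVS2-654 intron, seeded overnight in Opti-MEM/2% FCS, then treated 2 days at 37 °C. Restored splicing read as total peak GFP intensity per well by laser scanning cytometry (488 nm excitation, 500–520 nm emission); 500 nM antisense PNA as control.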

[14] = Confirmation and Secondary Assay for Modulators of Hemoglobin Beta Chain Splicing at IVS2 705 locus (AID 930; active means well fitted curve in the direction sought with a large enough effect; an effect the other way counts as inactive or inconclusive;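 further: HeLa cells stably expressing the EGFP-705 splicing reporter; GFP fluorescence per well restored by corrected splicing of the IVS2-705 intron in EGFP; % of control where 0% means no effect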)
How it was run: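 HeLa IVS2-705 EGFP reporter cells, 500/well, compound 2 d at 37C; correct splicing yields fluorescent EGFP. Control: 500 nM antisense PNA. Read-out: total peak GFP intensity.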

[15] = biological target: Ubiquitin carboxyl-terminal hydrolase 1 (Homo sapiens) (UniProt O94782); test: Inhibitors of USP1/UAF1: Pilot qHTS (AID 504865; active means well fitted curve in the direction sought with a large enough effect; an effect the other way counts as inactive or inconclusive;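 further: rhodamine fluorescence freed from ubiquitin-rhodamine substrate followed over time; top concentration of the series differs between compounds; on the % scale 0 is the no-effect control and ±100 the full control effect; nearly all actives have a fitted effect of over 35% in size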)
How it was run: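 In 50mM HEPES pH 7.8 containing 0.5mM EDTA, 1mM TCEP, 0.1 mg/ml BSA and 0.01% Tween-20, 1nM USP1/UAF1 is exposed to compound for 15 min, then Ub-Rho (150nM final) is added and fluorescence is read over time.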

[16] = biological target: Cytochrome P450 3A4 (Homo sapiens) (UniProt P08684); test: qHTS Assay for Inhibitors and Substrates of Cytochrome P450 3A4 (AID 884; active means well fitted curve in the direction sought with a large enough effect; an effect the other way counts as inactive or inconclusive; further: potency means the concentration at half of the fitted maximal effect; nearly all actives have a fitted effect of over 50% in size)
How it was run: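 20 nM human CYP3A4 with 25 uM Luciferin-PPXE (at KM) in 200 mM KPO4, preincubated 10 min with compound; NADPH regeneration started a 60 min RT reaction. Luciferin detected by luminescence, normalized to 57 uM ketoconazole as full inhibition.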

[17] = biological target: Cytochrome P450 2C19 (Homo sapiens) (UniProt P33261); test: qHTS Assay for Inhibitors and Substrates of Cytochrome P450 2C19 (AID 899; active means well fitted curve in the direction sought with a large enough effect; an effect the other way counts as inactive or inconclusive; further: potency means the concentration at half of the fitted maximal effect; nearly all actives have a fitted effect of over 60% in size)
How it was run: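 5 nM human CYP2C19 with 10uM Luciferin-H EGE (at KM) in 50mM KPO4, compound preincubated 10 min at 37C, then NADPH regeneration for 60 min at 37C. Luciferin read by luminescence after detection reagent; normalized to 57uM ketoconazole as full inhibition.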

[18] = measured here: cell count channel max response
[19] = measured here: lipid channel max response

3',5'-cyclic-AMP phosphodiesterase 4B (Homo sapiens), sequence (Q07343 whole entry, looked up): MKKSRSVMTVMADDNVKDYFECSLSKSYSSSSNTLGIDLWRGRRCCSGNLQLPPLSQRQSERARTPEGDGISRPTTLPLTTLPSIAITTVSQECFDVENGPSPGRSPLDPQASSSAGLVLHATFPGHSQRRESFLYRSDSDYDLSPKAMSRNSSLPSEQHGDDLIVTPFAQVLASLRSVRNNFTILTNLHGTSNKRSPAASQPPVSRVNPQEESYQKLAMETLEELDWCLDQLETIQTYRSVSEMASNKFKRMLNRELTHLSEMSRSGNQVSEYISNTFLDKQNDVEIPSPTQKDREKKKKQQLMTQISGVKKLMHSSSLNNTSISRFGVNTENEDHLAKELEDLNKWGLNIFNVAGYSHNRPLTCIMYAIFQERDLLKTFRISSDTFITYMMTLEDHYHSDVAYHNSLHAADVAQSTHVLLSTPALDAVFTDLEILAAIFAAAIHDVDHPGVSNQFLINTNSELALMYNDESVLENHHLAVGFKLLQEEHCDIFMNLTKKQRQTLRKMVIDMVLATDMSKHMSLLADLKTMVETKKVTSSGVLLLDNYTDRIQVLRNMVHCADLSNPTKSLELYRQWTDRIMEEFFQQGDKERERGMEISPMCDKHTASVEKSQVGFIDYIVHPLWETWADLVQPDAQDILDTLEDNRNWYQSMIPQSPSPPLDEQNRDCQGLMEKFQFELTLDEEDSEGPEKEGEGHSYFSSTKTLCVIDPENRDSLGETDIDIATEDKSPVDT
Cytochrome P450 1A2 (Homo sapiens), sequence (P05177 whole entry, looked up): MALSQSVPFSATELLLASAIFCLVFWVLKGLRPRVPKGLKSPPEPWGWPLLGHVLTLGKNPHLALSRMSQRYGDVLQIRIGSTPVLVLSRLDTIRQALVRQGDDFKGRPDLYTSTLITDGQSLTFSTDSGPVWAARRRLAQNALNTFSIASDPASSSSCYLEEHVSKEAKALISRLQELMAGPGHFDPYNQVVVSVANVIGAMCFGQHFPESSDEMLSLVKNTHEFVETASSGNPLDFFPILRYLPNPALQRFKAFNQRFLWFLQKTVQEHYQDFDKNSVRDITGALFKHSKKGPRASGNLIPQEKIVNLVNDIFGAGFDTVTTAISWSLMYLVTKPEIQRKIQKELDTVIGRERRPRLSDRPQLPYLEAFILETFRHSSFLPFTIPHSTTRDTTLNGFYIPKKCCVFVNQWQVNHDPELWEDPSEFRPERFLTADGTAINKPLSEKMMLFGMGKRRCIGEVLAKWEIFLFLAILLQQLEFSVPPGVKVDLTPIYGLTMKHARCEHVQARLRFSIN
Glucocorticoid receptor (Homo sapiens), sequence (P04150 whole entry, looked up, the tested form may be a part): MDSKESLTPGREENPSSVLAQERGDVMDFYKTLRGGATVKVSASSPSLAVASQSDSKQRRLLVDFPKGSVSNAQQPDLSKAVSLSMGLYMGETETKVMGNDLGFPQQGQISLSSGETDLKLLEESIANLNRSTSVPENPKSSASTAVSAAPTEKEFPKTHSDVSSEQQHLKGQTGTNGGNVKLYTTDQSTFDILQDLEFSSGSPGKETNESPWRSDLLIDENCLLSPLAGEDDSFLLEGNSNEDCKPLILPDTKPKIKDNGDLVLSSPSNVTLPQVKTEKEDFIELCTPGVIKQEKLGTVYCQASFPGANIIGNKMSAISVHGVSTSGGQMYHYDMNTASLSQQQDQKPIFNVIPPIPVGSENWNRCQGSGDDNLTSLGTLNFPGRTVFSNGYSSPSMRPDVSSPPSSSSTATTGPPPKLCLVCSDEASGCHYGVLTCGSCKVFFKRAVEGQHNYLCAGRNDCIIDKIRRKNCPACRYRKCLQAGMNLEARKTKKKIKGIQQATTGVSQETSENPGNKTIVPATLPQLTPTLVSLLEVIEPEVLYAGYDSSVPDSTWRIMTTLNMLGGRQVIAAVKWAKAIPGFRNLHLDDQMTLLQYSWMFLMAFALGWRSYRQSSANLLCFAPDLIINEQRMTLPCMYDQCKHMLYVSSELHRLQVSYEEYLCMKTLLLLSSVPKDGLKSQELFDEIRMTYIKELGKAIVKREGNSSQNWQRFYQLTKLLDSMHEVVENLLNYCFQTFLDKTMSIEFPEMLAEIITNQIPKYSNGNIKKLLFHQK
Cytochrome P450 3A4 (Homo sapiens), sequence (P08684 whole entry, looked up): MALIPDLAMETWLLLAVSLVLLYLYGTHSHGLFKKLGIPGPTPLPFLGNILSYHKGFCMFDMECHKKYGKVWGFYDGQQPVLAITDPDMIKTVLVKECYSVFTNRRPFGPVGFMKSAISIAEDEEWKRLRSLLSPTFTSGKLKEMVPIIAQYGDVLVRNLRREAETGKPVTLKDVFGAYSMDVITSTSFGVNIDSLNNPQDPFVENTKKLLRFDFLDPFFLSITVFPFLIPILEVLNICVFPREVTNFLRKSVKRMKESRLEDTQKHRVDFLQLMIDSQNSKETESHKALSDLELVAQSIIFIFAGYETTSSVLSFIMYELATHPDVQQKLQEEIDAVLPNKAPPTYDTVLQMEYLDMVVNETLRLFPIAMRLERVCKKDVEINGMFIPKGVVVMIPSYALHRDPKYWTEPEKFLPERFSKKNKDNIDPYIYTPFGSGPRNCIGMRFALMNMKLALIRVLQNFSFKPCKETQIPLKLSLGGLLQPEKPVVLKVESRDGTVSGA
Lysosomal acid glucosylceramidase (Homo sapiens), sequence (P04062 whole entry, looked up): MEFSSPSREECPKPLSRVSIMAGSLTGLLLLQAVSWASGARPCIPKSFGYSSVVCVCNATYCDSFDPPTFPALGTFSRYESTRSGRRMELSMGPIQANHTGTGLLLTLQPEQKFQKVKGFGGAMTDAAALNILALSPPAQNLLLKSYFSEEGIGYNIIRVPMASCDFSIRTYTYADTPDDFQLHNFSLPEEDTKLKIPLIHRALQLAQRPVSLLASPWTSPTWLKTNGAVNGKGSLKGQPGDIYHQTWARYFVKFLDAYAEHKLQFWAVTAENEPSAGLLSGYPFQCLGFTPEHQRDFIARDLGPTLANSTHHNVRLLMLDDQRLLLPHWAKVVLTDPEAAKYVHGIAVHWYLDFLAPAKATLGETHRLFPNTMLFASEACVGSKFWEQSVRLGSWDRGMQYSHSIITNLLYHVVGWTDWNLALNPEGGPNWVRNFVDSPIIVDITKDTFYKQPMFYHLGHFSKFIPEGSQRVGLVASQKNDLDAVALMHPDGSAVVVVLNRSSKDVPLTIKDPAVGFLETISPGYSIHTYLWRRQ
Ubiquitin carboxyl-terminal hydrolase 1 (Homo sapiens), sequence (O94782 whole entry, looked up): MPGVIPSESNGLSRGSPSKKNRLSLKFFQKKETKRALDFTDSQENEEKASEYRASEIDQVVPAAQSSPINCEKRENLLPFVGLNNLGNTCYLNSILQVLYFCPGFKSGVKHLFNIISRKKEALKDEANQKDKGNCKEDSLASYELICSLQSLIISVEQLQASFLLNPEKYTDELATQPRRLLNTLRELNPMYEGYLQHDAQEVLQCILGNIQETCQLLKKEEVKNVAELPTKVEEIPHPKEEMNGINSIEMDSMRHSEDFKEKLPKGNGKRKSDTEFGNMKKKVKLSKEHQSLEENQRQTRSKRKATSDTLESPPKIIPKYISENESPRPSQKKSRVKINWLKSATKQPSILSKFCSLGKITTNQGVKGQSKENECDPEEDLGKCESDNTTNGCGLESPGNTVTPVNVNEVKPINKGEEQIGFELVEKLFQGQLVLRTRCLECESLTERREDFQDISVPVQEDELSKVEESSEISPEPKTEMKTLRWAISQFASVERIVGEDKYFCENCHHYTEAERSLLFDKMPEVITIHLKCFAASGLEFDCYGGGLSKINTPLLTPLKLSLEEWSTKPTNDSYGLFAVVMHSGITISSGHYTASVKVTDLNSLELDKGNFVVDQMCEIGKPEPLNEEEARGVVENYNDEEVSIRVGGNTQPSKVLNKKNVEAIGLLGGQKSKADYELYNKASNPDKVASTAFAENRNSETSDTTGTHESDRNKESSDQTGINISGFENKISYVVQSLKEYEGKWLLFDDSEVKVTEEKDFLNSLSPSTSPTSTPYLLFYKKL
Cytochrome P450 2C19 (Homo sapiens), sequence (P33261 whole entry, looked up): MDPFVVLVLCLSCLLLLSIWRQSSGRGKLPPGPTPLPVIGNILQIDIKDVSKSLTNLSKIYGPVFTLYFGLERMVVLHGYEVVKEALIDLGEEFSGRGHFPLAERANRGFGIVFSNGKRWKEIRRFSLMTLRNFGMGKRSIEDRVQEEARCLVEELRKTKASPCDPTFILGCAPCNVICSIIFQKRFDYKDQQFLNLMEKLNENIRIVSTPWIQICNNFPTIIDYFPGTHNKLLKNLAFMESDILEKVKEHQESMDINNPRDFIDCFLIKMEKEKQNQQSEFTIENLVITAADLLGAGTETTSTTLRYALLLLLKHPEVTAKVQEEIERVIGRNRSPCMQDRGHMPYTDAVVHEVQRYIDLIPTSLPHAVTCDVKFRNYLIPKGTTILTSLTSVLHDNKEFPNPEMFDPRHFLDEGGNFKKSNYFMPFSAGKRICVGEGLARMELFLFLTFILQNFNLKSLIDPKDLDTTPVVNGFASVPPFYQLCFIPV

CC(C)NC(=O)N1CC2(CCN(S(=O)(=O)c3ccccc3)CC2)C1
inactive: activity change, negative = inhibition [1] -9.04% | Potency [2] | activity change, negative = inhibition [3] 21.2% | activity, negative = inhibition [4] -0.15% | Potency [5] > 46 µM | outcome [6] | Potency [7] | activity change, negative = inhibition [8] -7.9% | Potency [9]
-2.51%: max response [8, 19]
3.88%: max response [8, 18]

c1nc(NC2CCNCC2)c2cc(-c3ccc4c(c3)OCO4)ccc2n1
active: Potency [2] 12.6 µM
1.52%: max response [8, 18]
6.41%: max response [8, 19]
inactive: Potency [10] > 11.4 µM | activity change, negative = inhibition [1] 7.44% | activity, negative = inhibition [4] 2.23% | Potency [11] > 46 µM | Potency [5] > 46 µM | outcome [6] | Potency [7] | Potency [12] | outcome [13] | outcome [14] | activity change, negative = inhibition [8] 6.44% | Potency [15] | Potency [9]

COc1ncc2ncc(=O)n(Cc3cccs3)c2n1
inactive: activity change, negative = inhibition [1] 1.19% | activity change, negative = inhibition [3] -2.85% | activity, negative = inhibition [4] -3.48% | Potency [11] > 9.22 µM | Potency [5] > 46 µM | outcome [6] | Potency [12] | activity change, negative = inhibition [8] 4.1% | Potency [9]
19.6%: max response [8, 19]
9.65%: max response [8, 18]
active: Potency [2] 10 µM

CC(=O)N1CCC2(CCN(Cc3ccncc3)CC2)CC1
inactive: Potency [10] > 11.4 µM | activity change, negative = inhibition [1] 5.96% | Potency [2] | activity, negative = inhibition [4] -6.6% | Potency [5] > 46 µM | outcome [6] | Potency [7] | activity change, negative = inhibition [8] 2.82% | Potency [9]
7.01%: max response [8, 18]
14.4%: max response [8, 19]

CS(=O)(=O)Nc1cccc(-c2nccc(NCc3ccccc3)n2)c1
-0.959%: max response [8, 18]
4.33%: max response [8, 19]
inactive: Potency [10] > 11.4 µM | activity change, negative = inhibition [1] -20% | activity change, negative = inhibition [3] -4.2% | activity, negative = inhibition [4] -11.8% | Potency [11] > 46 µM | Potency [5] > 46 µM | outcome [6] | Potency [7] | outcome [13] | outcome [14] | activity change, negative = inhibition [8] 6.93% | Potency [15] | Potency [9]

CN(C)c1ccc(-c2cncnc2NCc2cccs2)cc1
inactive: activity change, negative = inhibition [1] -15.1% | activity change, negative = inhibition [3] 2.25% | activity, negative = inhibition [4] -0.237% | Potency [11] > 46 µM | Potency [5] > 46 µM | Potency [12] | outcome [13] | outcome [14] | activity change, negative = inhibition [8] 7.98% | Potency [9]
active: Potency [2] 0.398 µM | Potency [16] 794 nM | Potency [17] 631 nM
4.82%: max response [8, 18]
15.4%: max response [8, 19]

Reference: PubChem BioAssay (NCATS)
